The values that follow come from PubChem BioAssay.

Where “and” joins values, the source holds several entries; their conditions need not be identical. Identical values can stand only once.

One test in a line: EMT-state selective cytotoxicity in co-culture – imaging, PC-3E GFP, TEM4-18 mCherry, primary screen (AID 1345086).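 Note: cells exposed to compound for 72 h before imaging.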 The note with it: PC-3E GFP / TEM4-18 mCherry co-culture, imaging cell counts; measured here: epithelial PC-3E GFP cell survival; at 1 µM.
In turn, `CCCCCCCCCCCCCCCC[n+]1ccccc1` showed a normalised cell number of 0.52.

As to `OC1CCCCC1N1CCC(c2ccccc2)CC1` (stereo unspecified), the normalised cell number came to 1.07.

Molecule `N[C@H](CO)Cc1ccccc1` displayed a normalised cell number of 1.16.

For the molecule `CC(N)Cc1ccc(O)cc1` (stereo unspecified), the normalised cell number is 1.27.

The molecule `CC[C@@H]1C(=O)OC[C@@H]1Cc1cncn1C` came in with a normalised cell number of 0.97.

`O=C1C(Cl)=C(Cl)C(=O)C(Cl)=C1Cl` displayed a normalised cell number of 1.

`COc1cc2c(cc1OC)C(C)NCC2` (stereo unspecified) had a normalised cell number of 0.91.

In turn, `CC1(C)C2CC(=O)[C@]3(C)C(CC[C@@]4(C)[C@H](c5ccoc5)OC(=O)C5OC543)[C@@]2(C)[C@@H](O)C[C@H]1O` (stereo partly specified) yielded a normalised cell number of 0.78.

`O=[N+]([O-])c1cc([As](=O)(O)O)ccc1O` showed a normalised cell number of 0.89.

The molecule `COc1cc2ccc(=O)oc2c2ccoc12` gave a normalised cell number of 0.96.

The molecule `COc1ccc2c(c1O)-c1c(OC)c(OC)cc3c1[C@H](C2)N(C)CC3` showed a normalised cell number of 0.99.

The molecule `COc1ccc2c(c1)[nH]c1c(C)nccc12` registered a normalised cell number of 0.9.

As to `O=C(O)CCC1NCC2CC1CN1CCCCC21` (stereo unspecified), the normalised cell number worked out at 0.9.

For the molecule `NC(N)=NOCC[C@H](N)C(=O)O`, the normalised cell number was 0.91.

As to `CN1C2CCC1CC(OC(c1ccccc1)c1ccccc1N)C2` (stereo unspecified), the normalised cell number was 1.34.

In the case of `COC1=C[C@@H]2[C@@H]3Cc4ccc(OC)c(O)c4[C@]2(CCN3C)CC1=O`, the normalised cell number amounted to 1.39.

`C[C@H]1CCCC(=O)CCC/C=C/c2cc(O)cc(O)c2C(=O)O1` came in with a normalised cell number of 1.02.

With `O=C1C=CC(=O)c2c(O)cccc21`, the normalised cell number came out at 1.05.

With `CCOP(=S)(OCC)Oc1nc(Cl)c(Cl)cc1Cl`, the normalised cell number is 0.9.

Take `NCCc1c[nH]c2ccccc12`: the normalised cell number stood at 0.86.

Take `CN[C@@H](C)[C@@H](O)c1ccccc1`: the normalised cell number turned out to be 1.12.

For the molecule `COc1ccc2c3c([nH]c2c1)C(C)=NCC3`, the normalised cell number worked out at 1.06.

In turn, `CN1CCc2cc3c(cc2C1O)OCO3` (stereo unspecified) came in with a normalised cell number of 0.97.

Turning to `CNC(C)C(O)c1ccccc1` (stereo unspecified), the normalised cell number is 1.05.

For `CN(C)[C@@H]1C(=O)C(C(N)=O)=C(O)[C@@]2(O)C(=O)C3=C(O)c4c(O)ccc(Cl)c4[C@@](C)(O)[C@H]3C[C@@H]12`, the normalised cell number was 1.16 and 0.93.

Take `CC1=C(O)C(=O)C=C2C1=CC=C1[C@@]2(C)CC[C@@]2(C)[C@@H]3C[C@](C)(C(=O)O)CC[C@]3(C)CC[C@]12C`: the normalised cell number was determined as 0.09.

Staying with this test, now noted: PC-3E GFP / TEM4-18 mCherry co-culture, imaging cell counts; measured here: mesenchymal TEM4-18 mCherry cell survival; at 1 µM.
Molecule `CN[C@@H]1[C@@H](O)C(OC2[C@@H](N)C[C@@H](N)[C@H](O[C@H]3O[C@H](C(C)O)[C@@H](O)[C@H](O)[C@H]3N)[C@H]2O)OC[C@]1(C)O` (stereo partly specified) gave a normalised cell number of 0.99.

Turning to `COc1cc(OC)c(OC)cc1C=O`, the normalised cell number was determined as 1.18.

`[N-]=[N+]=CC(=O)OCC(N)C(=O)O` (stereo unspecified): the normalised cell number amounted to 1.16.

In turn, `C[C@H](N)[C@H](O)c1ccc(O)c(O)c1` yielded a normalised cell number of 1.18.

In the case of `S=C=NCc1ccccc1`, the normalised cell number was found to be 0.95.

Take `O=C(O)CCCOc1ccc(Cl)cc1Cl`: the normalised cell number stood at 1.05.

`CC[N+]1(C)CCCC(OC(=O)C(O)(c2ccccc2)c2ccccc2)C1` (stereo unspecified) had a normalised cell number of 1.1.

Turning to `CC1=NCCc2c1[nH]c1cc(O)ccc21`, the normalised cell number came to 0.99.

As for `C[C@@H](N)[C@@H](O)c1ccccc1`, the normalised cell number was determined as 1.1.

Molecule `COc1cc([C@@H]2c3cc4c(cc3[C@@H](O)C3COC(=O)C32)OCO4)cc(OC)c1O` (stereo partly specified) yielded a normalised cell number of 0.31.

With `ClC1C(Cl)C(Cl)C(Cl)C(Cl)C1Cl` (stereo unspecified), the normalised cell number amounted to 1.47.

`O=C(O)CC[N+](=O)[O-]` displayed a normalised cell number of 0.91.

`C=CCC1(C(C)CCC)C(=O)N=C(S)NC1=O` (stereo unspecified) returned a normalised cell number of 1.03.

On to `O=C1C=C2C=C[C@@H]3C[C@@]2(O1)[C@H]1CCCCN31`, for which the normalised cell number was 1.09.

Take `CCCCCCCCCCCCCCCC[n+]1ccccc1`: the normalised cell number stood at 0.4.

The molecule `OC1CCCCC1N1CCC(c2ccccc2)CC1` (stereo unspecified) displayed a normalised cell number of 1.05.

For `N[C@H](CO)Cc1ccccc1`, the normalised cell number was determined as 1.17.

Regarding `CC(N)Cc1ccc(O)cc1` (stereo unspecified), the normalised cell number worked out at 1.19.

For `CC[C@@H]1C(=O)OC[C@@H]1Cc1cncn1C`, the normalised cell number was found to be 1.14.

Molecule `O=C1C(Cl)=C(Cl)C(=O)C(Cl)=C1Cl` gave a normalised cell number of 1.04.

`COc1cc2c(cc1OC)C(C)NCC2` (stereo unspecified) yielded a normalised cell number of 0.94.

On to `CC1(C)C2CC(=O)[C@]3(C)C(CC[C@@]4(C)[C@H](c5ccoc5)OC(=O)C5OC543)[C@@]2(C)[C@@H](O)C[C@H]1O` (stereo partly specified), for which the normalised cell number was 0.8.

In the case of `O=[N+]([O-])c1cc([As](=O)(O)O)ccc1O`, the normalised cell number came out at 1.19.

As to `COc1cc2ccc(=O)oc2c2ccoc12`, the normalised cell number stood at 0.97.

Consider `COc1ccc2c(c1O)-c1c(OC)c(OC)cc3c1[C@H](C2)N(C)CC3`, for which the normalised cell number stood at 1.09.

On to `COc1ccc2c(c1)[nH]c1c(C)nccc12`, for which the normalised cell number was 0.6.

As to `O=C(O)CCC1NCC2CC1CN1CCCCC21` (stereo unspecified), the normalised cell number was determined as 1.01.

`NC(N)=NOCC[C@H](N)C(=O)O` registered a normalised cell number of 0.95.

For the molecule `CN1C2CCC1CC(OC(c1ccccc1)c1ccccc1N)C2` (stereo unspecified), the normalised cell number was 1.01.

`COC1=C[C@@H]2[C@@H]3Cc4ccc(OC)c(O)c4[C@]2(CCN3C)CC1=O` registered a normalised cell number of 1.03.

Molecule `C[C@H]1CCCC(=O)CCC/C=C/c2cc(O)cc(O)c2C(=O)O1` displayed a normalised cell number of 1.04.

In turn, `O=C1C=CC(=O)c2c(O)cccc21` gave a normalised cell number of 1.03.

`CCOP(=S)(OCC)Oc1nc(Cl)c(Cl)cc1Cl` came in with a normalised cell number of 0.82.

Molecule `NCCc1c[nH]c2ccccc12` gave a normalised cell number of 0.92.

`CN[C@@H](C)[C@@H](O)c1ccccc1` came in with a normalised cell number of 1.18.

The molecule `COc1ccc2c3c([nH]c2c1)C(C)=NCC3` showed a normalised cell number of 0.98.

For the molecule `CN1CCc2cc3c(cc2C1O)OCO3` (stereo unspecified), the normalised cell number is 1.06.

In turn, `CNC(C)C(O)c1ccccc1` (stereo unspecified) registered a normalised cell number of 1.03.

`CN(C)[C@@H]1C(=O)C(C(N)=O)=C(O)[C@@]2(O)C(=O)C3=C(O)c4c(O)ccc(Cl)c4[C@@](C)(O)[C@H]3C[C@@H]12`: the normalised cell number was 1.04 and 1.43.

For `CC1=C(O)C(=O)C=C2C1=CC=C1[C@@]2(C)CC[C@@]2(C)[C@@H]3C[C@](C)(C(=O)O)CC[C@]3(C)CC[C@]12C`, the normalised cell number was determined as 0.05.
